From publication PMC11062922 (Nature Chemical Biology, 2023)
Read-outs that look alike come from different tables or passages of the source.

Assays:
Set-up in all cases: species or system human, MV4-11 + K-562 + COLO205 + SK-N-BE2 + OVCAR-8
ATM = details: read-out: apparent Kd, n = 1
BMPR1B = details: read-out: apparent Kd; compound concentrations:100 nM and 1000 nM (sheet 'Samples'); n = 1
DDR1 = details: read-out: apparent Kd; compound concentrations:100 nM and 1000 nM (sheet 'Samples'); n = 1
IRAK3 = details: read-out: apparent Kd; compound concentrations:100 nM and 1000 nM (sheet 'Samples'); n = 1
MAPK10 = details: read-out: apparent Kd, n = 1
MAPK11 = details: read-out: apparent Kd, n = 1
MAPK14 = details: read-out: apparent Kd, n = 1
MAPK8 = details: read-out: apparent Kd; compound concentrations:100 nM and 1000 nM (sheet 'Samples'); n = 1
MAPK9 = details: read-out: apparent Kd, n = 1
MAPKAPK2 = details: read-out: apparent Kd, n = 1
PIK3CD = details: read-out: apparent Kd, n = 1
PRKAG1 = details: read-out: apparent Kd, n = 1
CDC7 = details: read-out: apparent Kd; compound concentrations: 100 nM and 1000 nM (sheet 'Samples'), CATDS: 6.3073958864856297E-2; n = 1
CDK16 = details: read-out: apparent Kd; compound concentrations: 100 nM and 1000 nM (sheet 'Samples'), CATDS: 0.118346075913056; n = 1
CDK2 = details: read-out: apparent Kd; compound concentrations: 100 nM and 1000 nM (sheet 'Samples'), CATDS: 0.141708067448752; n = 1
CDKL5 = details: read-out: apparent Kd; compound concentrations: 100 nM and 1000 nM (sheet 'Samples'), CATDS: 6.5208173112241197E-2; n = 1
CLK2 = details: read-out: apparent Kd; compound concentrations: 100 nM and 1000 nM (sheet 'Samples'), CATDS: 8.0907286547203805E-2; n = 1
CLK4 = details: read-out: apparent Kd; compound concentrations: 100 nM and 1000 nM (sheet 'Samples'), CATDS: 8.1638299421732605E-2; n = 1
CSNK2A1;CSNK2A3 = details: read-out: apparent Kd; compound concentrations: 100 nM and 1000 nM (sheet 'Samples'), CATDS: 6.6778954653333403E-2; n = 1
CSNK2A2 = details: read-out: apparent Kd; compound concentrations: 100 nM and 1000 nM (sheet 'Samples'), CATDS: 7.8455201722788401E-2; n = 1
GSK3A = details: read-out: apparent Kd; compound concentrations: 100 nM and 1000 nM (sheet 'Samples'), CATDS: 7.3699312386452706E-2; n = 1
GSK3B = details: read-out: apparent Kd; compound concentrations: 100 nM and 1000 nM (sheet 'Samples'), CATDS: 7.1527025569737807E-2; n = 1
ICK = details: read-out: apparent Kd; compound concentrations: 100 nM and 1000 nM (sheet 'Samples'), CATDS: 7.9134779366863195E-2; n = 1
AKT3 = details: read-out: apparent Kd, n = 1
FLT3 = details: read-out: apparent Kd; compound concentrations: 100 nM and 1000 nM (sheet 'Samples'), CATDS: 0.41420685455441397; n = 1
MYLK3 = details: read-out: apparent Kd; compound concentrations: 100 nM and 1000 nM (sheet 'Samples'), CATDS: 0.45144948525054202; n = 1
AKT2 = details: read-out: apparent Kd, compound concentrations: 100 nM and 1000 nM (sheet 'Samples'), n = 1
PIM2 = details: read-out: apparent Kd; compound concentrations: 100 nM and 1000 nM (sheet 'Samples'), CATDS: 0.52192336058926703; n = 1
EPHB4 = details: read-out: apparent Kd, n = 1
ERCC2 = details: read-out: apparent Kd, n = 1
FER = details: read-out: apparent Kd; compound concentrations:100 nM and 1000 nM (sheet 'Samples'); n = 1
PTK2B = details: read-out: apparent Kd; compound concentrations:100 nM and 1000 nM (sheet 'Samples'); n = 1
TNK1 = details: read-out: apparent Kd, n = 1
TNK2 = details: read-out: apparent Kd, n = 1
CDK6 = details: read-out: apparent Kd, compound concentrations: 100 nM and 1000 nM (sheet 'Samples'), n = 1
CDC42BPG = details: read-out: apparent Kd; compound concentrations: 100 nM and 1000 nM (sheet 'Samples'), CATDS: 0.370471808138506; n = 1
NLK = details: read-out: apparent Kd; compound concentrations: 100 nM and 1000 nM (sheet 'Samples'), CATDS: 0.289538211789438; n = 1
PRKCQ = details: read-out: apparent Kd, compound concentrations: 100 nM and 1000 nM (sheet 'Samples'), n = 1
PRKCZ = details: read-out: apparent Kd; compound concentrations: 100 nM and 1000 nM (sheet 'Samples'), CATDS: 0.11125426430481999; n = 1
MAP3K6 = details: read-out: apparent Kd; compound concentrations: 100 nM and 1000 nM (sheet 'Samples'), CATDS: 0.18139897534285501; n = 1
PIK3CA = details: read-out: apparent Kd; compound concentrations: 100 nM and 1000 nM (sheet 'Samples'), CATDS: 0.92567597438095595; n = 1
TESK1 = details: read-out: apparent Kd; compound concentrations: 100 nM and 1000 nM (sheet 'Samples'), CATDS: 0.16638994062749099; n = 1
EPHB2 = details: read-out: apparent Kd; compound concentrations: 100 nM and 1000 nM (sheet 'Samples'), CATDS: 5.4073383937865198E-2; n = 1
GAK = details: read-out: apparent Kd; compound concentrations: 100 nM and 1000 nM (sheet 'Samples'), CATDS: 5.4131734373928597E-2; n = 1
RPS6KA6 = details: read-out: apparent Kd; compound concentrations: 100 nM and 1000 nM (sheet 'Samples'), CATDS: 5.8254455151346002E-2; n = 1
SRC = details: read-out: apparent Kd; compound concentrations: 100 nM and 1000 nM (sheet 'Samples'), CATDS: 5.8386134416648999E-2; n = 1
[1] = compound concentrations:100 nM and 1000 nM (sheet 'Samples')

CCn1c(=O)c(Oc2ccc(F)cc2F)cc2cnc(NC3CCOCC3)nc21 [RO4367438-000]
potency estimated from few doses (ATM; [1]): 238 nM
potency estimated from few doses (BMPR1B): 867 nM
potency estimated from few doses (DDR1): 1510 nM
potency estimated from few doses (IRAK3): 1240 nM
potency estimated from few doses (MAPK10; [1]): 45.1 nM
potency estimated from few doses (MAPK11; [1]): 89.8 nM
potency estimated from few doses (MAPK14; [1]): 2.49 nM
potency estimated from few doses (MAPK8): 153 nM
potency estimated from few doses (MAPK9; [1]): 46.5 nM
potency estimated from few doses (MAPKAPK2; [1]): 8.81 nM
potency estimated from few doses (PIK3CD; [1]): 13.5 nM
potency estimated from few doses (PRKAG1; [1]): 128 nM

NS(=O)(=O)c1ccc(N/N=C2\C(=O)Nc3ccc(C(=O)NCCCn4ccnc4)cc32)cc1 [GW290597X]
potency estimated from few doses (ATM; compound concentrations: 100 nM and 1000 nM (sheet 'Samples'), CATDS: 0.20887249405767599): 232 nM
potency estimated from few doses (CDC7): 2220 nM
potency estimated from few doses (CDK16): 550 nM
potency estimated from few doses (CDK2): 409 nM
potency estimated from few doses (CDKL5): 2010 nM
potency estimated from few doses (CLK2): 1150 nM
potency estimated from few doses (CLK4): 1130 nM
potency estimated from few doses (CSNK2A1;CSNK2A3): 1870 nM
potency estimated from few doses (CSNK2A2): 1240 nM
potency estimated from few doses (GSK3A): 1440 nM
potency estimated from few doses (GSK3B): 1550 nM
potency estimated from few doses (ICK): 1210 nM

CS(=O)(=O)Nc1ccc(N/C=C2\C(=O)Nc3ccccc32)cc1 [GW278681X]
potency estimated from few doses (AKT3; compound concentrations: 100 nM and 1000 nM (sheet 'Samples'), CATDS: 0.228798391958558): 1780 nM
potency estimated from few doses (FLT3): 358 nM
potency estimated from few doses (MYLK3): 306 nM

Cc1ccc(C(=O)NC2CCCCC2)cc1-c1ccc(C(=O)NCC2CC2)cc1 [GW782907X]
potency estimated from few doses (AKT2; CATDS: 0.479844173242639): 1850 nM
potency estimated from few doses (PIM2): 1560 nM

O=C(Nc1c(F)cccc1F)c1cc(C(=O)c2ccccc2F)c[nH]1 [GSK1326180A]
potency estimated from few doses (AKT3; [1]): 1080 nM
potency estimated from few doses (EPHB4; [1]): 1310 nM
potency estimated from few doses (ERCC2; [1]): 984 nM
potency estimated from few doses (FER): 920 nM
potency estimated from few doses (PTK2B): 1070 nM
potency estimated from few doses (TNK1; [1]): 870 nM
potency estimated from few doses (TNK2; [1]): 898 nM

N#Cc1c(NC(=O)c2ccccc2F)sc2c1CCCC2 [GW572738X]
potency estimated from few doses (AKT2; CATDS: 0.30677432174967101): 2340 nM
potency estimated from few doses (CDK6; CATDS: 0.31503634964043797): 2200 nM
potency estimated from few doses (MAPKAPK2; compound concentrations: 100 nM and 1000 nM (sheet 'Samples'), CATDS: 0.38970586087063103): 1460 nM

CC(C)c1ccc(-c2cc(-c3c[nH]nc3-c3ccccn3)ccn2)cc1 [GW682841X]
potency estimated from few doses (ATM; compound concentrations: 100 nM and 1000 nM (sheet 'Samples'), CATDS: 0.768793574743593): 216 nM
potency estimated from few doses (CDC42BPG): 1220 nM

O=c1c(Oc2ccc(F)cc2F)cc2cnc(NC3CCOCC3)nc2n1C1CC1 [RO4399247-000]
potency estimated from few doses (AKT3; compound concentrations: 100 nM and 1000 nM (sheet 'Samples'), CATDS: 0.120130462725208): 1390 nM
potency estimated from few doses (MAPK10; compound concentrations: 100 nM and 1000 nM (sheet 'Samples'), CATDS: 0.16061628875685399): 690 nM
potency estimated from few doses (MAPK14; compound concentrations: 100 nM and 1000 nM (sheet 'Samples'), CATDS: 0.26404764630767302): 279 nM
potency estimated from few doses (MAPK9; compound concentrations: 100 nM and 1000 nM (sheet 'Samples'), CATDS: 0.111534825966063): 1740 nM
potency estimated from few doses (NLK): 242 nM
potency estimated from few doses (PRKCQ; CATDS: 0.10805556024324001): 1930 nM
potency estimated from few doses (PRKCZ): 1750 nM

CC(C)(C)c1ccc(C(=O)Nc2cn3cc(-c4cccnc4)ccc3n2)cc1 [TPKI-58]
potency estimated from few doses (AKT2; CATDS: 0.161552341020717): 1950 nM
potency estimated from few doses (CDK6; CATDS: 0.161106478670141): 1970 nM
potency estimated from few doses (MAP3K6): 1390 nM
potency estimated from few doses (PIK3CA): 17.7 nM
potency estimated from few doses (TESK1): 1790 nM

CC(C)(O)CCc1cccc(C(=O)c2cnn(-c3ccc(F)cc3)c2N)c1 [RO3200935-000]
potency estimated from few doses (ATM; compound concentrations: 100 nM and 1000 nM (sheet 'Samples'), CATDS: 0.124711216224064): 182 nM
potency estimated from few doses (EPHB2): 1310 nM
potency estimated from few doses (EPHB4; compound concentrations: 100 nM and 1000 nM (sheet 'Samples'), CATDS: 6.1726409917068299E-2): 862 nM
potency estimated from few doses (ERCC2; compound concentrations: 100 nM and 1000 nM (sheet 'Samples'), CATDS: 5.5764348636942303E-2): 1180 nM
potency estimated from few doses (GAK): 1300 nM
potency estimated from few doses (MAPK11; compound concentrations: 100 nM and 1000 nM (sheet 'Samples'), CATDS: 5.3024764927667702E-2): 1400 nM
potency estimated from few doses (MAPK9; compound concentrations: 100 nM and 1000 nM (sheet 'Samples'), CATDS: 4.8598107075800298E-2): 1970 nM
potency estimated from few doses (PIK3CD; compound concentrations: 100 nM and 1000 nM (sheet 'Samples'), CATDS: 0.17871618509773601): 101 nM
potency estimated from few doses (PRKAG1; compound concentrations: 100 nM and 1000 nM (sheet 'Samples'), CATDS: 0.16537945718140701): 114 nM
potency estimated from few doses (PRKCQ; CATDS: 0.173893551056024): 105 nM
potency estimated from few doses (RPS6KA6): 1020 nM
potency estimated from few doses (SRC): 1020 nM
potency estimated from few doses (TNK1; compound concentrations: 100 nM and 1000 nM (sheet 'Samples'), CATDS: 8.7272147556640506E-2): 366 nM
potency estimated from few doses (TNK2; compound concentrations: 100 nM and 1000 nM (sheet 'Samples'), CATDS: 6.9926040964812697E-2): 615 nM
